Records with an inconclusive call do not appear. Activity calls are given as the source filed them. The call rests on the fitted dose curve; in most records, active means well fitted cell-killing curve with a large enough effect; inconclusive means small, poorly fitted or top-dose-only effect, or effect the other way; inactive means no such curve, though single readings can be large or run the other way.
Test: Quantitative High-Throughput drug screen in 47 multiple myeloma cell lines against the NCATS MIPE library collection: INA6_PLB cell viability assay (AID 1918965; further: nearly all actives have a fitted effect of over 55% in size)
Conditions: INA6 myeloma viability, CellTiter-Glo ATP luminescence, 48 h; series mostly up to 45.8 µM
Procedure, shortened: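 Myeloma cell lines, 500 cells per well, exposed to MIPE 4.0 library compounds for 48 h at 37C, 5% CO2. Viability from ATP by CellTiter-Glo luminescence; normalised to DMSO (100%) and media-only (0%) wells.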
For `Clc1cccc(-n2nnnc2NCc2ccccc2Oc2ccccn2)c1Cl`, the Potency was “inactive”.
For `COc1cc2c(Nc3ccc(NC(=O)c4ccccc4)cc3)ncnc2cc1OCCCN1CCOCC1`, the Potency was 11.8 µM (active).
With `CC(C)c1noc(N2CCC(COc3ccc(-c4ccc(S(C)(=O)=O)cc4)nc3)CC2)n1` the Potency was 1.87 µM (active).
In the case of `NCC(=O)Nc1ccc(-n2nc(C(F)(F)F)cc2-c2ccc3c(ccc4ccccc43)c2)cc1`, the Potency is reported as 18.7 µM (active).
For `NC(=O)c1cccc2cn(-c3ccc([C@@H]4CCCNC4)cc3)nc12`, the Potency was 14.8 µM (active).
For `C1Cc2[nH]nc(-c3nn[nH]n3)c2C1`, the Potency was “inactive”.
For `O=C(O)CCCc1c[nH]c2ccccc12`, the Potency was “inactive”.
In the case of `C[C@]1(CO)CN(c2cc(C(=O)Nc3ccc4c(c3)-c3c(c(C(N)=O)nn3-c3ccc(F)cc3)CC4)c(Cl)cn2)C[C@@]1(C)CO`, the Potency is reported as 2.64 µM (active).
In the case of `NC1(Cc2ccc(Cl)cc2)CCN(c2ncnc3[nH]ccc23)CC1`, the Potency is reported as 3.72 µM (active).
With `CCCNC(=O)Nc1ccc(Oc2ncnc3cc(OC)c(OC)cc23)cc1Cl` the Potency was “inactive”.

Test: Quantitative High-Throughput drug screen in 47 multiple myeloma cell lines against the NCATS MIPE library collection: JJN3_DSMZ cell viability assay (AID 1918966; further: nearly all actives have a fitted effect of over 50% in size)
Conditions: JJN3 myeloma cells viability, CellTiter-Glo ATP, 48 h; series mostly up to 45.8 µM
Procedure, shortened: (§1)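 Luminescent ATP measurement with CellTiter-Glo gives viability, scaled between DMSO-only wells (100%) and media-only wells (0%). Cells, 500 per well, faced library compounds for 48 hours at 37C.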
In the case of `CC(C)c1cc(-c2n[nH]c(=O)n2-c2ccc3c(ccn3C)c2)c(O)cc1O`, the Potency is reported as 0.0418 µM (active).
For `Nc1nccc(Oc2ccc(NC(=O)c3c[nH]cc(-c4ccc(F)cc4)c3=O)cc2F)c1Cl`, the Potency was 20.9 µM (active).
For `COc1ccc2c(c1)CC[C@@H](CN(C)CC(=O)O)[C@H]2c1ccccc1`, the Potency was 10.5 µM (active).
For `Cn1c(=O)n(-c2ccc(C(C)(C)C#N)cc2)c2c3cc(-c4cnc5ccccc5c4)ccc3ncc21`, the Potency was 0.148 µM (active).
For `NC(=O)c1c(OCc2c(F)cc(Br)cc2F)nsc1NC(=O)NCCCCN1CCCC1`, the Potency was 20.9 µM (active).
In the case of `C=CC(=O)Nc1cccc(Oc2nc(Nc3ccc(N4CCN(C)CC4)cc3)ncc2Cl)c1`, the Potency is reported as 18.7 µM (active).
In the case of `OCc1ccc(-c2ccc(-c3ccc(CO)s3)o2)s1`, the Potency is reported as 16.6 µM (active).
In the case of `Clc1ccc2ncc(-c3cccc(NC4CNC4)n3)n2c1`, the Potency is reported as 16.6 µM (active).
In the case of `CC1(C)CCC(c2ccc(Cl)cc2)=C(CN2CCN(c3ccc(C(=O)NS(=O)(=O)c4ccc(N[C@H](CCN5CCOCC5)CSc5ccccc5)c(S(=O)(=O)C(F)(F)F)c4)cc3)CC2)C1`, the Potency is reported as 9.35 µM (active).
With `CS(=O)(=O)c1ccc(-c2cnc(N)c(C(=O)Nc3ccccc3)n2)cc1` the Potency was “inactive”.
In the case of `NCC(=O)Nc1ccc(-n2nc(C(F)(F)F)cc2-c2ccc3c(ccc4ccccc43)c2)cc1`, the Potency is reported as 20.9 µM (active).
With `NC1(Cc2ccc(Cl)cc2)CCN(c2ncnc3[nH]ccc23)CC1` the Potency was 13.2 µM (active).
In the case of `CCCNC(=O)Nc1ccc(Oc2ncnc3cc(OC)c(OC)cc23)cc1Cl`, the Potency is reported as “inactive”.

Test: Quantitative High-Throughput drug screen in 47 multiple myeloma cell lines against the NCATS MIPE library collection: H1112_PLB cell viability assay (AID 1918967; further: nearly all actives have a fitted effect of over 30% in size)
Conditions: H1112 myeloma cells viability, ATP luminescence, 48 h; series mostly up to 45.8 µM
Procedure, shortened: as §1
With `Cc1cc(Nc2nc(N[C@@H](C)c3ccc(F)cc3)c(C#N)cc2F)n[nH]1` the Potency was 16.6 µM (active).
For `COc1cccc(-c2ccc(NC(=O)C3=C(C(=O)O)CCC3)c(F)c2)c1`, the Potency was “inactive”.
In the case of `CC(C)Nc1cc(C(F)(F)F)cc2nc(NC(=O)c3cccnc3)nn12`, the Potency is reported as “inactive”.
In the case of `Nc1nccc(Oc2ccc(NC(=O)c3c[nH]cc(-c4ccc(F)cc4)c3=O)cc2F)c1Cl`, the Potency is reported as 20.9 µM (active).
For `COc1cc(-c2nn(C3CCC(N4CCN(C(C)=O)CC4)CC3)c3ncnc(N)c23)ccc1NC(=O)c1cc2ccccc2n1C` (centres undefined), the Potency was 0.0833 µM (active).
For `CCNC(=O)Nc1ccc2ncc(Nc3ccc(C)cc3)nc2n1`, the Potency was 5.9 µM (active).
In the case of `NC(=O)c1c(OCc2c(F)cc(Br)cc2F)nsc1NC(=O)NCCCCN1CCCC1`, the Potency is reported as 16.6 µM (active).
In the case of `C=CC(=O)Nc1cccc(Oc2nc(Nc3ccc(N4CCN(C)CC4)cc3)ncc2Cl)c1`, the Potency is reported as 5.9 µM (active).
With `C[C@]12CC[C@H](O)CC1=CCC1C2CC[C@]2(C)C(n3cnc4ccccc43)=CCC12` (some centres undefined) the Potency was “inactive”.
With `OCc1ccc(-c2ccc(-c3ccc(CO)s3)o2)s1` the Potency was 16.6 µM (active).
With `Clc1ccc2ncc(-c3cccc(NC4CNC4)n3)n2c1` the Potency was 11.8 µM (active).
For `CC1(C)CCC(c2ccc(Cl)cc2)=C(CN2CCN(c3ccc(C(=O)NS(=O)(=O)c4ccc(N[C@H](CCN5CCOCC5)CSc5ccccc5)c(S(=O)(=O)C(F)(F)F)c4)cc3)CC2)C1`, the Potency was 0.0833 µM (active).
With `Clc1cccc(-n2nnnc2NCc2ccccc2Oc2ccccn2)c1Cl` the Potency was “inactive”.
With `CC(C)c1noc(N2CCC(COc3ccc(-c4ccc(S(C)(=O)=O)cc4)nc3)CC2)n1` the Potency was “inactive”.
In the case of `CS(=O)(=O)c1ccc(-c2cnc(N)c(C(=O)Nc3ccccc3)n2)cc1`, the Potency is reported as 4.18 µM (active).
With `NCC(=O)Nc1ccc(-n2nc(C(F)(F)F)cc2-c2ccc3c(ccc4ccccc43)c2)cc1` the Potency was 20.9 µM (active).
For `NC(=O)c1cccc2cn(-c3ccc([C@@H]4CCCNC4)cc3)nc12`, the Potency was 20.9 µM (active).
In the case of `C1Cc2[nH]nc(-c3nn[nH]n3)c2C1`, the Potency is reported as “inactive”.
With `O=C(O)CCCc1c[nH]c2ccccc12` the Potency was “inactive”.
For `C[C@]1(CO)CN(c2cc(C(=O)Nc3ccc4c(c3)-c3c(c(C(N)=O)nn3-c3ccc(F)cc3)CC4)c(Cl)cn2)C[C@@]1(C)CO`, the Potency was 11.8 µM (active).
In the case of `CCCNC(=O)Nc1ccc(Oc2ncnc3cc(OC)c(OC)cc23)cc1Cl`, the Potency is reported as “inactive”.
Potency means the concentration at half of the fitted maximal effect.
